Results filed as inconclusive are left out. Calls of active or inactive are those of the source. The call rests on the fitted dose curve; in most records, active means well fitted curve in the direction sought with a large enough effect; inconclusive means small, poorly fitted or top-dose-only effect, or another doubt; inactive means no such curve, though single readings can be large; an effect the other way counts as inactive or inconclusive.
What was measured:
[1] = qHTS of pediatric cancer cell lines to identify multiple opportunities for drug repurposing: Primary screen for LAN-5 cells (AID 1347100); details: LAN-5 neuroblastoma viability, CellTiter-Glo luminescence, 48 h; series mostly up to 46 µM; further: potency means the concentration at half of the fitted maximal effect
Outline: (§1)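 Cells (500-1,000/well) rested 5 h, then received compounds for 48 h; metabolically active cells were measured by CellTiter-Glo luminescence. Final concentrations spanned up to 46 µM (MIPE, 11-point) or 0.59 nM-46 µM (NPC, 8-point) in primary screens, 11-point in follow-ups.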

[2] = qHTS of pediatric cancer cell lines to identify multiple opportunities for drug repurposing: Primary screen for BT-12 cells (AID 1347101); details: BT-12 viability, CellTiter-Glo luminescence, 48 h; series mostly up to 57.3 µM; further: nearly all actives have a fitted effect of over 25% in size
Outline: as §1

[3] = qHTS of pediatric cancer cell lines to identify multiple opportunities for drug repurposing: Primary screen for Rh18 cells (AID 1347102); details: Rh18 rhabdomyosarcoma viability, CellTiter-Glo luminescence, 48 h; series mostly up to 46 µM; further: nearly all actives have a fitted effect of over 65% in size
Outline: as §1

[4] = qHTS of pediatric cancer cell lines to identify multiple opportunities for drug repurposing: Primary screen for OHS-50 cells (AID 1347103); details: OHS-50 osteosarcoma viability, CellTiter-Glo luminescence, 48 h; series mostly up to 57.3 µM; further: nearly all actives have a fitted effect of over 40% in size
Outline: as §1

[5] = qHTS of pediatric cancer cell lines to identify multiple opportunities for drug repurposing: Primary screen for RD cells (AID 1347104); details: RD rhabdomyosarcoma viability, CellTiter-Glo luminescence, 48 h; series mostly up to 46 µM; further: nearly all actives have a fitted effect of over 55% in size
Outline: (§2)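 Plated cells (500-1,000 per well, growth media) were allowed to settle for 5 hours, treated with compound dilutions for 48 hours, then lysed with CellTiter-Glo for 15 min at room temperature before luminescence reading.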

[6] = qHTS of pediatric cancer cell lines to identify multiple opportunities for drug repurposing: Primary screen for MG 63 (6-TG R) cells (AID 1347105); details: MG 63 (6-TG R) viability, CellTiter-Glo, 48 h; series mostly up to 46 µM; further: nearly all actives have a fitted effect of over 50% in size
Outline: as §2

[7] = qHTS of pediatric cancer cell lines to identify multiple opportunities for drug repurposing: Primary screen for control Hh wild type fibroblast cells (AID 1347106); details: Hh wild-type fibroblast viability, CellTiter-Glo luminescence, 48 h; series mostly up to 46 µM;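 further: a drop in luminescence marks cytotoxicity and a rise apparent proliferation; nearly all actives have a fitted effect of over 55% in size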
Outline: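 Cells (500-1,000/well) in growth media were settled 5 h at 37 degrees C, then given compounds for 48 h. Viability was read as CellTiter-Glo luminescence. Primary runs used MIPE at 11 points (0.78 nM-46 µM) and NPC at 8 points (0.59 nM-46 µM); follow-ups used 11 points.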

[8] = qHTS of pediatric cancer cell lines to identify multiple opportunities for drug repurposing: Primary screen for Rh30 cells (AID 1347107); details: Rh30 rhabdomyosarcoma viability, CellTiter-Glo luminescence, 48 h; series mostly up to 46 µM; further: nearly all actives have a fitted effect of over 75% in size
Outline: as §1

[9] = qHTS of pediatric cancer cell lines to identify multiple opportunities for drug repurposing: Primary screen for Rh41 cells (AID 1347108); details: Rh41 rhabdomyosarcoma viability, CellTiter-Glo luminescence, 48 h; series mostly up to 46 µM;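 further: luminescence drop marks cytotoxic hits; nearly all actives have a fitted effect of over 70% in size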
Outline: as §2

[10] = biological target: Furin (Homo sapiens) (UniProt P09958); assay: Furin counterscreen qHTS for Zika virus inhibitors (AID 1347149); details: furin enzymatic counterscreen, fluorogenic substrate; series mostly up to 114 µM; further: nearly all actives have a fitted effect of over 70% in size; further: potency means the concentration at half of the fitted maximal effect
Sequence of Furin (Homo sapiens) (P09958 whole entry, looked up): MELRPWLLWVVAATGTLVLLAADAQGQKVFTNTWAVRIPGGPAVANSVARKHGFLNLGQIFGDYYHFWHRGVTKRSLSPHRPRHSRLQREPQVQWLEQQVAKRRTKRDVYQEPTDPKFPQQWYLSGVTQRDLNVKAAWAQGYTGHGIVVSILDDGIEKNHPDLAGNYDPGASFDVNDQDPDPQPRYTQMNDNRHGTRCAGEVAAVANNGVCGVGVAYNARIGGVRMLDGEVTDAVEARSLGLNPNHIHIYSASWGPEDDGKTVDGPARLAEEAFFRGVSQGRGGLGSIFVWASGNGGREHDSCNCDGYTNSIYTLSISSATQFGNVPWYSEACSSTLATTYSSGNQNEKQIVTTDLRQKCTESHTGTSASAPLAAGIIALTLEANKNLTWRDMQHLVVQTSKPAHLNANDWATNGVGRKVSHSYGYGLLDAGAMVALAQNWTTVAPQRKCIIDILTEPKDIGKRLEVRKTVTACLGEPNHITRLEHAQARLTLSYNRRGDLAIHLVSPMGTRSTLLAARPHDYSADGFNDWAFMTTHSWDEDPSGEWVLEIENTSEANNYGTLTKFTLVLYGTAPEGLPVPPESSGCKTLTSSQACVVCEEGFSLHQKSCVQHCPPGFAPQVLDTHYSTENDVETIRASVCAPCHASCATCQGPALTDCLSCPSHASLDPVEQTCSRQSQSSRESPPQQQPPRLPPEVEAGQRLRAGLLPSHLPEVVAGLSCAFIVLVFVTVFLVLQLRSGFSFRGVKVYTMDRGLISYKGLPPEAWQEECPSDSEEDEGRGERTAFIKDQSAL
Outline: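 Counterscreen measures cleavage of 2 microM BOC-RVRR-AMC, below its ~15 microM Km, by 5 nM full-length human furin at pH 7.0 after a 15-min compound preincubation. Inhibition derives from the 15-min fluorescence increase at 37C.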

Measured: Potency

O=C(O)c1c(O)c(-c2ccccc2)nc2ccccc12
inactive: [1] | [2] | [3] | [4] | [5] | [6] | [7] | [8] | [9]

CCOCCOC(=O)/C=C/c1ccc(OC)cc1
inactive: [1] | [2] | [3] | [4] | [5] | [6] | [7] | [8] | [9]

CC1=C(C(=O)OCc2ccccc2)C(c2ccc(-c3ccccc3)cc2)NC(=O)N1CCCCCC(=O)O (stereo not drawn)
active: [10] 39.3 µM

O=C(O)c1ccccc1NCCc1ccccc1
inactive: [1] | [2] | [3] | [4] | [5] | [6] | [7] | [8] | [9]

Nc1ccccc1N
inactive: [6] | [7]
active: [1] 17.2 µM

CCC(C(=O)O)c1ccc(N2Cc3ccccc3C2=O)cc1 (stereo not drawn)
inactive: [1] | [2] | [3] | [4] | [5] | [6] | [7] | [8] | [9]

Cc1ccc(N)cc1O
inactive: [6] | [7]

CC1(C)CCC(C)(C)c2cc(C3(c4ccc(C(=O)O)cc4)OCCO3)ccc21
inactive: [10]

O=C(N/N=C/c1ccc(O)c(O)c1)c1cc2ccccc2cc1O
inactive: [10]

CCc1c(-c2ccccc2)c(-c2ccccc2)nn1-c1ccccc1-c1cccc(OCC(=O)O)c1
active: [10] 30.4 µM

O=C(O)Cc1ccc2oc(-c3ccc(NC(=O)/C=C/c4ccc(Br)cc4)c(F)c3)nc2c1
active: [10] 55.5 µM

N#CC(c1ccnc(OCc2ccc(CN3CCOCC3)cc2)n1)c1nc2ccccc2s1 (stereo not drawn)
inactive: [10]

Nc1ncnc2c([C@@H]3N[C@H](CO)[C@@H](O)[C@H]3O)c[nH]c12
inactive: [10]

From PubChem BioAssay (NCATS)
